Consider 38 compounds from PubChem BioAssay AID770 (SRMLSC, 2007).

Structures are written as SMILES. Fewer than 10 of roughly 3,300 compounds were called active.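 The calls were made as follows: active = growth inhibition above 90% in viable cell count at a single dose; inactive = growth inhibition below 90%.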 The list is a sample of the results.

This assay in a line: HT29 colon tumor cell growth inhibition, primary screen, imaging, high content imaging, 24 h, CellTiter-Glo (AID 770).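 As to condensed nuclei: share of cells whose nuclear area falls below control median minus 1.5 SD.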 Conditions: HT29 cell number by imaging, at 10 µM, stronger effect = higher value; for condensed nuclei: measured here: percent cells with condensed nuclei.
Setting [1] is: measured here: ATP CellTiter-Glo viability.

`COC(=O)COn1c(SCC(=O)OC)nc2ccccc2c1=O`: the growth inhibition was 39.9% (inactive) and the condensed nuclei was 2.06%. Besides, the growth inhibition under setting [1] was -6.12%.
Taken in the same sequence, the figures for `CC(=Nc1ccc(C)c(C)c1)C1=C(O)CCC1=O` were 6.59% (inactive), 3.62% and -5.94%.
As for `Cn1c(SCC(=O)N2CCOCC2)nnc1-c1ccc(Cl)cc1Cl`, the growth inhibition was 30.4% (inactive) and the condensed nuclei was 2.99%. Under setting [1], the growth inhibition was -11.5%.
Consider `COc1cc(-c2nn3c(COc4ccccc4)nnc3s2)cc(OC)c1OC`, for which the growth inhibition is 56.5% (inactive) and the condensed nuclei is 5.76%. For the same compound, under setting [1], the growth inhibition came out at 9.54%.
As for `O=C(OCCCN1CCCC1)C1(c2ccccc2)CCCC1`, the growth inhibition is 3.8% (inactive) and the condensed nuclei amounted to 5.7%. For the same compound, the growth inhibition under setting [1] is 4.75%.
For `Oc1oc(-c2ccccc2)nc1C=NCc1ccncc1`, the growth inhibition was 2.2% (inactive) and the condensed nuclei amounted to 3.2%. The growth inhibition under setting [1] was -2.06%.
Taken in the same sequence, the figures for `CCOC(=O)CC1=NC(=O)CS1` were 7.12% (inactive), 1.37% and 1.44%.
Take `CCc1cc(=O)oc2c(CN3CCN(C)CC3)c(O)c(Cl)cc12`: the growth inhibition is 52.2% (inactive) and the condensed nuclei was found to be 4.11%. Also, the growth inhibition under setting [1] is -8.76%.
Regarding `CC1(C)Cc2c(sc3c4nnnn4c4nnnn4c23)CO1`, the growth inhibition was 6.59% (inactive) and the condensed nuclei is 2.72%. The growth inhibition under setting [1] came out at -3.55%.
For `CCOc1nc(SCCOc2ccc(C)cc2)nc(N(C)C)n1`, the growth inhibition is -2.97% (inactive) and the condensed nuclei amounted to 2.83%. Further, the growth inhibition under setting [1] is -13.9%.
Regarding `COc1nc(NS(=O)(=O)c2ccc(C)cc2)nc(C)c1Cl`, the growth inhibition is 9.89% (inactive) and the condensed nuclei stood at 2.47%. Besides, the growth inhibition under setting [1] is -6.08%.
As to `O=C(C1=C(O)C(=O)N(CCCN2CCOCC2)C1c1ccccn1)c1cc2ccccc2o1` (centres undefined), the growth inhibition was -11.4% (inactive) and the condensed nuclei stood at 2.31%. Further, under setting [1], the growth inhibition was -7.9%.
For `CCOc1cc(C2Nc3ccccc3C(=O)N2c2ccccc2OC)ccc1O` (centres undefined), the growth inhibition was 1.14% (inactive) and the condensed nuclei was determined as 1.12%. For the same compound, the growth inhibition under setting [1] was determined as -2.4%.
For the compound `Nc1c2c(nc3ccccc13)N(c1ccccc1)CC2`, the growth inhibition is -26.1% (inactive) and the condensed nuclei is 3.19%. Moreover, under setting [1], the growth inhibition was -9.66%.
For `CN(C)C(=O)COn1c(SCC(=O)N(C)C)nc2ccccc2c1=O`, the growth inhibition is 100% (active) and the condensed nuclei was determined as 7.94%. Moreover, under setting [1], the growth inhibition came to -74.5%.
For `O=C1C2ON(c3ccccc3)C(c3cccnc3)C2C(=O)N1Cc1ccccc1` (centres undefined), the growth inhibition is 13.7% (inactive) and the condensed nuclei is 2.97%. Under setting [1], the growth inhibition was -16.2%.
Regarding `Cc1cc(C)nc(NC2=NCC(=O)N2c2ccccc2)n1`, the growth inhibition was -50.8% (inactive) and the condensed nuclei was 3.13%. Moreover, the growth inhibition under setting [1] is -10.6%.
Taken in the same sequence, the figures for `COc1ccc(OC)c(C2/C(=C(\O)c3ccc(OC)c(Cl)c3)C(=O)C(=O)N2CCN(C)C)c1` (centres undefined) were -11.2% (inactive), 3.18% and -7.25%.
With `CC1(C)CC(N(Cc2ccco2)C(=O)Cc2ccccc2)CCO1` (centres undefined), the growth inhibition was 12.6% (inactive) and the condensed nuclei worked out at 2.03%. For the same compound, under setting [1], the growth inhibition stood at 0.11%.
`O=C1CC(c2ccccc2)NC(=O)N1` (centres undefined): the growth inhibition is -5.61% (inactive) and the condensed nuclei is 3.08%. The growth inhibition under setting [1] was determined as 1.46%.
With `COC(=O)CSc1nnc(C)c(=O)[nH]1`, the growth inhibition was -50.8% (inactive) and the condensed nuclei came out at 0.97%. In addition, under setting [1], the growth inhibition was -8.35%.
In the same order, the values of `COC(=O)C(NC(C)=O)(Nc1ccccc1)C(=O)OC` are -24.8% (inactive), 3.37% and -9.05%.
Regarding `COc1ccc(C=NCCC2(O)CC(C)N(C)CC2C)cc1` (centres undefined), the growth inhibition is 22.1% (inactive) and the condensed nuclei worked out at 3.27%. For the same compound, the growth inhibition under setting [1] is -0.31%.
As for `Cc1cccc(C)c1OCC(O)CNS(=O)(=O)c1ccccc1C(=O)N1CCOCC1` (centres undefined), the growth inhibition is -11.9% (inactive) and the condensed nuclei came to 3.46%. Further, under setting [1], the growth inhibition is -0.31%.
Taken in the same sequence, the figures for `CC(C)OC(=O)CC1=NC(=O)CS1` were -22% (inactive), 3.69% and -8.97%.
For `Cn1c(=O)c2c(nc(Br)n2CCSc2ncccn2)n(C)c1=O`, the growth inhibition is 17.9% (inactive) and the condensed nuclei stood at 1.48%. Under setting [1], the growth inhibition is 6.9%.
Taken in the same sequence, the figures for `Cc1ccc(N(CN2C(=O)NC(C)(C)C2=O)CN2C(=O)NC(C)(C)C2=O)cc1` were 24.1% (inactive), 3.39% and -7.36%.
Turning to `CCOC(=O)C(NC=O)(NC(C)(C)C)C(=O)OCC`, the growth inhibition was -28.5% (inactive) and the condensed nuclei stood at 2.61%. Besides, the growth inhibition under setting [1] is -6.54%.
In the same order, the values of `CCc1nc2sc3c(c2c(=O)o1)CCCC3` are -25.2% (inactive), 2.35% and -2.13%.
In the same order, the values of `CCN1C(=O)CC(N2CCN(c3ccc(OC)cc3)CC2)C1=O` (centres undefined) are -5.76% (inactive), 4.31% and -6.84%.
With `CCN(CC)CCCn1c(C)cc2c(c1=O)C(c1ccccc1)C(C#N)=C(N)O2` (centres undefined), the growth inhibition is 3.77% (inactive) and the condensed nuclei came to 3.21%. The growth inhibition under setting [1] was -0.04%.
Taken in the same sequence, the figures for `Cc1ccc(N2C(=O)CC(Cn3nc(C)cc3C)C2=O)cc1` (centres undefined) were 5.93% (inactive), 4% and -3.3%.
For the compound `CCOC(=O)/C=c1\s/c(=C(\C#N)C(=O)OCC)n(-c2ccccc2)c1=O`, the growth inhibition was -8.81% (inactive) and the condensed nuclei amounted to 2.51%. In addition, under setting [1], the growth inhibition was -10.2%.
Take `CN(C)/C=C1\N=C(c2cccs2)OC1=O`: the growth inhibition was 21% (inactive) and the condensed nuclei came to 2.88%. Also, the growth inhibition under setting [1] was 8.97%.
Consider `CCN(CC)CCNc1nc(-c2ccco2)c2c(c1C#N)CC(C)(C)OC2`, for which the growth inhibition is 0.38% (inactive) and the condensed nuclei was determined as 4.74%. In addition, the growth inhibition under setting [1] was -1.61%.
Turning to `CCCCN(C(=O)CCC(=O)O)C1CC(=O)N(c2ccc(OCCC)cc2)C1=O` (centres undefined), the growth inhibition is 20.1% (inactive) and the condensed nuclei turned out to be 1.69%. The growth inhibition under setting [1] came out at 7.14%.
Regarding `COc1cccc2c1C(=O)c1c(O)c3c(c(O)c1C2=O)C[C@@](O)(C(=O)CO)C[C@@H]3O[C@H]1C[C@H](N)[C@H](O)[C@H](C)O1`, the growth inhibition was 84.2% (inactive) and the condensed nuclei came to 0%. For the same compound, the growth inhibition under setting [1] came out at 0%.
As for `CCCCOc1ccc(CN(C)c2ncnc(N)n2)cc1`, the growth inhibition is 56% (inactive) and the condensed nuclei was 6.77%. The growth inhibition under setting [1] is 22.5%.
